Reference: PubChem BioAssay AID999 (SRMLSC, 2007)
A number with no mark means an inactive call. Activity calls are given as the source filed them.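 How the source made its calls: active means viability at or below 21.59%, 3 SD under the median of tested compounds; inactive means the rest.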

Assay: growth suppression of PTEN-null HCT116 cells, cell-based, validation, diverse DP compound set (AID 999);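 further: 100% = median luminescence of untreated cell control wells and 0% = no signal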
Conditions: CellTiter-Glo, 60 h, at 10 µM, stronger effect = lower value

SMILES | viability
CC1COC2=C1C(=O)C(=O)c1c2ccc2c1CCCC2(C)C (stereo not given) | 17.8% (active)
CC(C)=CCC/C(C)=C/COc1ccc2ccc(=O)oc2c1 | 91.9%
CN1CCN(C2Cc3ccccc3Sc3ccc(S)cc32)CC1 (stereo not given) | 50.3%
CCC(C)C(O)C(C)C(=O)C(C)/C=C(\C)CC(C)C1OC(=O)C1CC (stereo not given) | 97.1%
Cc1ccc(Cl)c(Nc2ccccc2C(=O)O)c1Cl | 98.1%
COc1ccc(-c2cc(C(=O)O)no2)cc1 | 97.7%
CCOC(=O)C(C)(C)Oc1ccc(Cl)cc1 | 100%
Cn1c(=O)c2[nH]cnc2n(C)c1=O | 97.1%
CC1(COc2ccc(CC3SC(=O)NC3=O)cc2)CCCCC1 (stereo not given) | 95.3%
C[C@@]12C=Cc3occc3C1CC[C@@]13C[C@@H](CCC12)[C@@](O)(CO)C3 (stereo not given in full) | 93.5%
C[C@@H]1C[C@@H]([C@@H](C)CC2CC(=O)NC(=O)C2)C(=O)[C@@H](C)C1 | 30.2%
O=c1c(-c2ccc(O)cc2)coc2cc(O)ccc12 | 89.7%
C[C@@H]1C(=O)O[C@@H]2CC34C5CC(C(C)(C)C)[C@]36C(O)C(=O)O[C@@H]6O[C@@]4(C(=O)O5)[C@@]12O (stereo not given in full) | 53.4%
CC(=O)[C@H]1[C@H](C#N)CC2C3CC=C4C[C@@H](O)CCC4(C)C3CCC21C (stereo not given in full) | 94.8%
CCC[C@@H]1C[C@@H](C(=O)NC(C(C)Cl)[C@H]2O[C@H](SC)[C@H](O)[C@@H](O)[C@H]2O)N(C)C1 (stereo not given in full) | 100%
C/C=C1/C2C=C(C)CC1(N)c1ccc(=O)[nH]c1C2 (stereo not given) | 93.8%
Nc1nc2ncc(CNc3ccc(C(=O)NC(CCC(=O)O)C(=O)O)cc3)nc2c(=O)[nH]1 (stereo not given) | 99.5%
COc1ccc(/C=C/c2cc(OC)cc(=O)o2)cc1 | 85.2%
Cc1cc(CC(=O)O)n(C)c1C(=O)c1ccc(Cl)cc1 | 95.5%
CN(C)c1ccc(/C=C2\C(=O)Nc3ccccc32)cc1 | 86.2%
NCCNS(=O)(=O)c1cccc2c(Cl)cccc12 | 94.3%
O=c1c(-c2ccc(O)cc2)coc2cc(O)cc(O)c12 | 87.8%
O=C1OC(c2cc(I)c(O)c(I)c2)(c2cc(I)c(O)c(I)c2)c2ccccc21 | 93.5%
CC(C)NCC(O)COc1cccc2ccccc12 (stereo not given) | 89.1%
CC1(C)[C@@H](O[C@H]2O[C@H](C(=O)O)[C@@H](O)[C@H](O)[C@H]2O[C@@H]2O[C@H](C(=O)O)[C@@H](O)[C@H](O)[C@H]2O)CC[C@]2(C)[C@H]3C(=O)C=C4[C@@H]5C[C@@](C)(C(=O)O)CC[C@]5(C)CC[C@@]4(C)[C@]3(C)CC[C@@H]12 | 103%
O=C(c1ccccc1)c1ccccc1 | 100%
CSc1ccc(/C=C2/C(C)=C(CC(=O)O)c3cc(F)ccc32)cc1 | 98%
O=C1CCC(N2C(=O)c3ccccc3C2=O)C(=O)N1 (stereo not given) | 96.8%
COC(=O)c1cc2c(s1)-c1ccccc1OC2 | 97.4%
C=C(C)C1CC=C(C)C(O)C1 (stereo not given) | 89.2%
